Experimental findings from ChEMBL document CHEMBL1201862, “PubChem BioAssay data set” (2004) are described below.

The campaign covered roughly 360,000 compounds. About 25,000 (6.9%) were called active. Roughly 9% stayed inconclusive and do not appear here. No cut-off for these calls is given here. The full list was thinned out, with actives kept by preference.

For this experiment, the target named is Luciferin 4-monooxygenase (Photinus pyralis) (UniProt P08659). The experiment is described as follows: qHTS profiling assay for firefly luciferase inhibitor/activator using purified enzyme and Km concentrations of substrates (counterscreen for miR-21 project). [Related pubchem assays (depositor defined):AID2288, AID2289, AID2598, AID411]. The experiment is classed as functional. (In general: In qHTS, concentration-response curves come from the screen itself.)
Luciferin 4-monooxygenase (Photinus pyralis), sequence (P08659 whole entry): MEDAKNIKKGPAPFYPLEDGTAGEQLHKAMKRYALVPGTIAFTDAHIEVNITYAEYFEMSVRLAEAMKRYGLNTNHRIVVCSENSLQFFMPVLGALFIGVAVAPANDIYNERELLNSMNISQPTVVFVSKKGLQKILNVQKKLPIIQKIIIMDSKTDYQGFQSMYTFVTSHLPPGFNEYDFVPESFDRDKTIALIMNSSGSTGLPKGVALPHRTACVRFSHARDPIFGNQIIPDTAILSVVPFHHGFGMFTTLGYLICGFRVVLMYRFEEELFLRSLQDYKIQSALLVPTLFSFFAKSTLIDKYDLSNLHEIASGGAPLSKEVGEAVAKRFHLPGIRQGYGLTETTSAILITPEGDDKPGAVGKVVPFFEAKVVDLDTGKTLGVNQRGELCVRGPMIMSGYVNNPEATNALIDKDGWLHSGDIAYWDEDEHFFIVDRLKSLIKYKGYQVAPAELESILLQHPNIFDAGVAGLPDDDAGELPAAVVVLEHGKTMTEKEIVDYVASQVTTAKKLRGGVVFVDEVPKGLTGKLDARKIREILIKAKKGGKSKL
As for `O=C(O)c1cc(-c2ccc(F)cc2F)ccc1O`, the Potency was 15.1 µM (active).
The same measure for `Cc1ccccc1N=C(S)N(CCCN1CCOCC1)Cc1cccnc1`: “inactive”.
For `O=C(NC1CCCC1)c1cc(Cl)ccc1[N+](=O)[O-]`, the Potency result was “inactive”.
The entry for `Cn1c(NCCN2CCOCC2)nc2c1c(=O)n(Cc1cccc(Cl)c1)c(=O)n2C` is “inactive”.
